Measurements from ChEMBL document CHEMBL3988442, “University of Dundee, Small-Polar-MMV Screening Library” (2021).
For some of these results: Results with a measured potency or affinity are listed apart.

Legend:
Parameters in all cases: scale not given: direction of the effect not stated beside the values
[1] = target: Protein translocase subunit SecA (Escherichia coli (strain K12)) (UniProt P10408); assay: Assay to Identify E. coli SecA ATPase Inhibitors; format: functional; settings: 30 µM
[2] = target: T1, Ubiquitin-activating enzyme e1, putative (Leishmania donovani (strain BPK282A1)) (UniProt E9BSI1); assay: Leishmania donovani Ubiquitin Activating Enzyme (LdE1); format: functional; settings: 30 µM
T1 sequence (whole entry): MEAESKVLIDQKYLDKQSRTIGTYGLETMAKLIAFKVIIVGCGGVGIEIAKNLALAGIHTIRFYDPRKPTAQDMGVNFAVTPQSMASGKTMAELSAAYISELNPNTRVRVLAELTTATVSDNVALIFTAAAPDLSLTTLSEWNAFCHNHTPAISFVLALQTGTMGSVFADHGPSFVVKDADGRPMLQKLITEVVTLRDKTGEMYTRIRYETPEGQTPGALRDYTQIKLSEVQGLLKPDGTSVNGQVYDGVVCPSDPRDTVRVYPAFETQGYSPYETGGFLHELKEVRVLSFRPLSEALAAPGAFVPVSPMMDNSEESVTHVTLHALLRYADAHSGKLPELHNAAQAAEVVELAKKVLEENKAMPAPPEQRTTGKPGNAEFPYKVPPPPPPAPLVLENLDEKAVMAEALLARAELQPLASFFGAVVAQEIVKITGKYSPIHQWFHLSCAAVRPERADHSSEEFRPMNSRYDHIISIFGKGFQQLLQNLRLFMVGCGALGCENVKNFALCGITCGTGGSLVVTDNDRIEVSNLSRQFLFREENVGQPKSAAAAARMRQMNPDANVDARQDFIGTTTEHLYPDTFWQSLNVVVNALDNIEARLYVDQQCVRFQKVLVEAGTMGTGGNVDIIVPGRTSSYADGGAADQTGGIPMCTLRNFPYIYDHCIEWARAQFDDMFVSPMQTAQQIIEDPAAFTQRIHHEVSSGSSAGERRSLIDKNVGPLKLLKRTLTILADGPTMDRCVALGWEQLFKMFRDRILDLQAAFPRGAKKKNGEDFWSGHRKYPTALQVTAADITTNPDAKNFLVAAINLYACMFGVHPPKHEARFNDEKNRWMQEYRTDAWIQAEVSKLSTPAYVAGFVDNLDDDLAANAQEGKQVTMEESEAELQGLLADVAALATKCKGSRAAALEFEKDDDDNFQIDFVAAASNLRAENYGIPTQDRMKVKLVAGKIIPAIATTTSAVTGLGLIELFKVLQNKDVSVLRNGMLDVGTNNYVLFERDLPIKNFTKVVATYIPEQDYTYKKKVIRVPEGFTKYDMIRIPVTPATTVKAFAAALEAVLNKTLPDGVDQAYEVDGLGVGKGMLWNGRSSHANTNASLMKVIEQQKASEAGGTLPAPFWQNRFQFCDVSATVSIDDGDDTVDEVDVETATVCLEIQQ

[3] = target: AMP-activated protein kinase, AMPK (Homo sapiens) (UniProt P54646+O43741+P54619+Q9UGJ0+Q9Y478+Q13131+Q9UGI9); assay: AMP-dependent Kinase enzyme assay. An in vitro enzyme assay that detects ADP turnover that is directly proportional to AMPK activity. This uses naive AMPK that is activated during the assay with MK-8722; format: functional; settings: 30 µM
[4] = target: Sialic acid-binding Ig-like lectin 9 (Homo sapiens) (UniProt Q9Y336); assay: Hs-Siglec9 ALPHAscreen SOP 20170721; settings: 10 µM
[5] = tested on: Trypanosoma cruzi; assay: Trypanosoma cruzi phosphomannomutase and mannose-1-phosphate guanylyltransferase assay; format: functional; settings: 10 µM
[6] = target: T2, Arginase-2, mitochondrial (Homo sapiens) (UniProt P78540); assay: in vitro enzyme assay to detect the production of urea directly proportional to the activity of Arginase II; format: functional; settings: 33.3 µM; note: in the data most compounds retested in dose-response had high values
T2 sequence (whole entry): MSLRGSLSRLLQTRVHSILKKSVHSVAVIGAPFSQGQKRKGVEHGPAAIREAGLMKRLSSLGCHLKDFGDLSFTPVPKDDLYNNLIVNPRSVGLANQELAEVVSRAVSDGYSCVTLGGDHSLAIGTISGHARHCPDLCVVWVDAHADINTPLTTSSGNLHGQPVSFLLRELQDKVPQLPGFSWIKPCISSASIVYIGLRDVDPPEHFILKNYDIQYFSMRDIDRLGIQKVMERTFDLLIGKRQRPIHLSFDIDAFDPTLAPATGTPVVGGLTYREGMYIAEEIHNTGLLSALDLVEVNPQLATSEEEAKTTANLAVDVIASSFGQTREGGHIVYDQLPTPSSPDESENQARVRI

[7] = target: T3, Proteasome subunit beta (Trypanosoma cruzi) (UniProt O96673); assay: Trypanosoma cruzi proteasome chymotrypsin-like activity (TcProtChymo) assay.; note: in the data most compounds retested in dose-response had high values; format: functional; settings: 9.37 µM
T3 sequence (whole entry): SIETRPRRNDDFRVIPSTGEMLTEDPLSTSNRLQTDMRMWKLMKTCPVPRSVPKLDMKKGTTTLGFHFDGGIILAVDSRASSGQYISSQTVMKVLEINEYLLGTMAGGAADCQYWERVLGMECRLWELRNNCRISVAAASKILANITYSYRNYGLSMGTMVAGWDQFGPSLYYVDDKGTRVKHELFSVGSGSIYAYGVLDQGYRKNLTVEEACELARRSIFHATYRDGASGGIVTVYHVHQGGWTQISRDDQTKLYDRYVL

[8] = species on record: Homo sapiens; assay: To identify inhibition of the IFN signalling (Jak-Stat) pathway via expression of an eGFP reporter gene under the control of an IFN-stimulated response element (ISRE) containing MxA promoter.; format: functional; settings: 30 µM
[9] = target: T4, Tyrosyl-tRNA synthetase, putative (Trypanosoma cruzi (strain CL Brener)) (UniProt Q4DSP6); assay: Trypanosoma cruzi tyrosyl tRNA synthetase (TcYRS) _High Tyrosine SOP; format: functional; settings: 30 µM; note: in the data most compounds retested in dose-response had high values
T4 sequence (whole entry): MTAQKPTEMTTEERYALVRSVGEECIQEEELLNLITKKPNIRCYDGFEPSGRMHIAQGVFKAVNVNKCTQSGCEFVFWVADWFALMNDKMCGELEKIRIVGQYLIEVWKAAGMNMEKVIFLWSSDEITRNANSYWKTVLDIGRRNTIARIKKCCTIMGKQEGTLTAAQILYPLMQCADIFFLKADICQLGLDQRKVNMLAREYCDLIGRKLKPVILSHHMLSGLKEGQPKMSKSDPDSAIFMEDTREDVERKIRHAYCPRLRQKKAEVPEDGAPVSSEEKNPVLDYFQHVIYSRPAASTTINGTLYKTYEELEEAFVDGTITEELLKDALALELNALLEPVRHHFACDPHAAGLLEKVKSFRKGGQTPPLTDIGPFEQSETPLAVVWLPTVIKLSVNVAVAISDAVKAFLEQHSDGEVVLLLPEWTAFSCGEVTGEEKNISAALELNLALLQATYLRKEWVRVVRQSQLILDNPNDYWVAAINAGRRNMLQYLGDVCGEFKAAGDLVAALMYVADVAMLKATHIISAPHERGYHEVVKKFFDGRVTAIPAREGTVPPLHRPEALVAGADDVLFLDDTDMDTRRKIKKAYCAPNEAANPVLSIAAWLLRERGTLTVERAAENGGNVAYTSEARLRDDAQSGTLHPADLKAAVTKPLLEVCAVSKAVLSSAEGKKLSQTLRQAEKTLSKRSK

[10] = target: T4, Tyrosyl-tRNA synthetase, putative (Trypanosoma cruzi (strain CL Brener)); assay: Trypanosoma cruzi tyrosyl tRNA synthetase (TcYRS) SOP; format: functional; settings: 30 µM
[11] = target: Chromo domain-containing protein 1 (Saccharomyces cerevisiae (strain ATCC 204508 / S288c) (Baker's yeast)) (UniProt P32657); assay: ScCHD-1 Enzyme Inhibition Assay; format: functional; settings: 30 µM; note: in the data most compounds retested in dose-response had high values
Sequence of Chromo domain-containing protein 1 (Saccharomyces cerevisiae (strain ATCC 204508 / S288c) (Baker's yeast)) (P32657 whole entry, the tested form may be a part): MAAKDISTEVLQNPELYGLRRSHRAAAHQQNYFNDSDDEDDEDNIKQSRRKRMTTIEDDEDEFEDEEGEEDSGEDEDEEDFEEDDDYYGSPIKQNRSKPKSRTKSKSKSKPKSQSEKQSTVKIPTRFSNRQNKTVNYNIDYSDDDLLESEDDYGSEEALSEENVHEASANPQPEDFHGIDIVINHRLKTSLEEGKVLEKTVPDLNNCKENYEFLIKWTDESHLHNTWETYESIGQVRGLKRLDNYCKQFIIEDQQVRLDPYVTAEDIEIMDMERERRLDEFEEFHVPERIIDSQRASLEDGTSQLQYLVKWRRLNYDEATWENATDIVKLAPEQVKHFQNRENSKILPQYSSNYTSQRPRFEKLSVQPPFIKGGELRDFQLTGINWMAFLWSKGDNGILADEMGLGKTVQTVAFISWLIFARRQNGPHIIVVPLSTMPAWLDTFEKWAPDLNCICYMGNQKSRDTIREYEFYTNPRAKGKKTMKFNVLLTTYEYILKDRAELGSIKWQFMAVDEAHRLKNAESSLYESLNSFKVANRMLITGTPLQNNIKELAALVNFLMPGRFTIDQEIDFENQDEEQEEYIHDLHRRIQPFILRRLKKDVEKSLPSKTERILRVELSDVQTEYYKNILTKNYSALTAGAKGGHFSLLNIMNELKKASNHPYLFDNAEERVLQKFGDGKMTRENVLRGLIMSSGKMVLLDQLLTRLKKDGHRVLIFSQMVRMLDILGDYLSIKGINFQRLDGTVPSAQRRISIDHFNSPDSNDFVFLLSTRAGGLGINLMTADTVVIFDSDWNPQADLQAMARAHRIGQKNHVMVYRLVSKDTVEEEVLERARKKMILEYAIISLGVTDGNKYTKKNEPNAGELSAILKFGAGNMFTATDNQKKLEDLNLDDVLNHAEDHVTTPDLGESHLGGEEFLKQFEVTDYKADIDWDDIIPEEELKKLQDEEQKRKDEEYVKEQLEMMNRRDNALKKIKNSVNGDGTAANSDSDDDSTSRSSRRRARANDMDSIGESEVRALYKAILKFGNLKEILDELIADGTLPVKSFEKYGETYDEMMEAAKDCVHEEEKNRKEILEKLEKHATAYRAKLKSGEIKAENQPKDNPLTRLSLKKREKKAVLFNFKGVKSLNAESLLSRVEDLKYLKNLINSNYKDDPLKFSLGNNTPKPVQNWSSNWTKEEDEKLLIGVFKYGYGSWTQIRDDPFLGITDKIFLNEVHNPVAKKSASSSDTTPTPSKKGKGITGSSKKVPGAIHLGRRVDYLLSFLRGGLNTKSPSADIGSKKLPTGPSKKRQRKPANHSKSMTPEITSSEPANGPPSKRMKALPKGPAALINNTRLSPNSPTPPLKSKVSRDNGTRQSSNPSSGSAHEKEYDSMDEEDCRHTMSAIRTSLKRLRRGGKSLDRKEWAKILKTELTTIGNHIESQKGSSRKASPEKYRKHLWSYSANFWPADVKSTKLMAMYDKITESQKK

Sequence of Sialic acid-binding Ig-like lectin 9 (Homo sapiens) (Q9Y336 whole entry): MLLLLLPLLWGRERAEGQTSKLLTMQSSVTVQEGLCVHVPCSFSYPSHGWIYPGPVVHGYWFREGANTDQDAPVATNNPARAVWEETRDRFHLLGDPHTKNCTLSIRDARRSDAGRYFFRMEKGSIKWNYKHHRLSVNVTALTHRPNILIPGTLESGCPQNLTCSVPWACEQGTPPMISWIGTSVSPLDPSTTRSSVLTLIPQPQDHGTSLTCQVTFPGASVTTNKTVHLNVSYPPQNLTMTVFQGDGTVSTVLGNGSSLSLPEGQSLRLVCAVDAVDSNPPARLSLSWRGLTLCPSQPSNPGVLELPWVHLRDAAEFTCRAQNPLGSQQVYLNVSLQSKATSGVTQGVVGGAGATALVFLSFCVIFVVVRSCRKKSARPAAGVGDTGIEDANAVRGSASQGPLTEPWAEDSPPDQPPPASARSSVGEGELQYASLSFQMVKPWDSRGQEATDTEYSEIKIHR
Sequence of Protein translocase subunit SecA (Escherichia coli (strain K12)) (P10408 whole entry): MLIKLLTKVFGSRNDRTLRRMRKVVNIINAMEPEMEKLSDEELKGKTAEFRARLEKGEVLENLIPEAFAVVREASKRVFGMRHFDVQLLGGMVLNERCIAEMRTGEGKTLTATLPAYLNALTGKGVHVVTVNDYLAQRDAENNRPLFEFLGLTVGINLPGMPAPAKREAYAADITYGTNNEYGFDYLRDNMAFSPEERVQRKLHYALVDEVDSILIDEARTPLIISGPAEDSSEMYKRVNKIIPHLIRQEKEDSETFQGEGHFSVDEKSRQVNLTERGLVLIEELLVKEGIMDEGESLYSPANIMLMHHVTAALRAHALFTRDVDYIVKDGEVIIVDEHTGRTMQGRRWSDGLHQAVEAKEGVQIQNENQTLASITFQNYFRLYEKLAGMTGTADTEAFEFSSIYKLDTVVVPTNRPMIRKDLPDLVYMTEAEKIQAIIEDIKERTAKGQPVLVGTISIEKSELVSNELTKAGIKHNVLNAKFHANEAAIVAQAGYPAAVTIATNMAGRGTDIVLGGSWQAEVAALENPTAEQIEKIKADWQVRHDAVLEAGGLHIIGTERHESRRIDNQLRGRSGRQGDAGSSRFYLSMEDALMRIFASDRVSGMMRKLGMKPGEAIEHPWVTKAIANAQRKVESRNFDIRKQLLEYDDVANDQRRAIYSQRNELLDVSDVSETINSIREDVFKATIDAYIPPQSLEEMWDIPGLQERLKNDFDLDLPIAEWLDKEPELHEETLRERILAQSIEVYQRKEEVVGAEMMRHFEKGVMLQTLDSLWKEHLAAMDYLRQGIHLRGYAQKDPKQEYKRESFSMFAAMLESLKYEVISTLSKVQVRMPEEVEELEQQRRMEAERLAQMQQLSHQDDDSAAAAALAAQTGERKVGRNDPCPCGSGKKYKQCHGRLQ

| SMILES | Percent Effect [1] [%] | Percent Effect [2] [%] | Percent Effect [3] [%] | Percent Effect [4] [%] | Percent Effect [5] [%] | Percent Effect [6] [%] | Percent Effect [7] [%] | Percent Effect [8] [%] | Percent Effect [9] [%] | Percent Effect [10] [%] | Percent Effect [11] [%] |
| --- | --- | --- | --- | --- | --- | --- | --- | --- | --- | --- | --- |
| O=C(NCC(Cc1cccc(F)c1)N1CCCC1=O)c1cnccn1 (stereo not given) | -2.43 | 2.74 | 8.47 | -6.79 | -4.31 | 3.64 | 9.94 | -2.19 | 4.3 | 5 | -2.36 |
| COc1cc(C(=O)N(Cc2cnn(C)c2)C(C)C)ccc1OCC(N)=O | -7.3 | 18.4 | -10.1 | -6.52 | -5.32 | 0 | 10.4 | 9.36 | 0.493 | 6.17 | -2.3 |
| Cc1cc(=O)n2ncnc2n1CC(O)c1cc(F)ccc1F (stereo not given) | -4.1 | 18.4 | 1.21 | -4.45 | 5.55 | 1.18 | 15.6 | 6.3 | 5.32 | 20.8 | -3.49 |
| Cc1cc(-c2cnn(CCNC(=O)C3CCCO3)c2C2CC2)on1 (stereo not given) | -5.64 | 4.05 | 12 | 8.12 | 5.34 | 0.232 | 3.59 | 0.87 | 2.15 | 11.7 | 0.889 |
| CC(C)Oc1cccc(C(=O)C2CCCN(C(=O)c3ccccn3)C2)c1 (stereo not given) | -2.58 | 0 | -1.81 | 4.35 | -2.12 | -1.91 | 14.3 | 5 | 0.529 | 2.44 | -1.58 |
| O=C(NCc1ccccn1)[C@@H]1CCO[C@@H]2CCN(Cc3ccoc3)C[C@H]21 | -4.59 | 8.11 | 7.22 | -2.83 | -3.03 | 0.955 | 17.5 | 3.21 | 4.32 | 15.4 | -2.07 |
| CCn1c(CN2CCC(O)(C(=O)OC)CC2)nc2c(F)cccc21 | -3.73 | -44.7 | -3.77 | 0.565 | 8.27 | -3.06 | 7.85 | 11.3 | 5.39 | 9.76 | -12.4 |
| Cn1nnc2c1CCN(CC1CC1)C2COCc1ccccc1 (stereo not given) | -1.15 | 16 | -5.25 | -5.75 | 2.36 | 5.36 | 3.44 | -2.55 | 9.57 | 14.1 | -4.41 |
| CCOC(=O)c1sc(NC(=O)CN(C)S(C)(=O)=O)c(C#N)c1C | -1.3 | 10.4 | 11.5 | -2.4 | -1.87 | 4.52 | 9.4 | 21.1 | 3.17 | 14.1 | -8.72 |
| O=C(Cc1ccc2c(c1)CCCC2)NCCc1ccccn1 | -2.72 | -7.89 | -4.68 | -1.25 | 0.0934 | 1.44 | 16.2 | 12.1 | 7.39 | 23.5 | -7.01 |
| CC(=O)c1ccc(C(=O)NCCCOC(C)c2ccccc2)s1 (stereo not given) | -1.12 | 7.89 | 0.104 | -8.61 | 1.07 | -8.28 | 13.9 | 21.8 | -3.19 | 10.4 | -1.78 |
| Cc1cc(C)cc(C2(C(=O)NC(C)Cn3ccnc3)CC2)c1 (stereo not given) | -2.27 | 25.3 | -10.3 | 0.0554 | 3.31 | -4.56 | 14.3 | -5.91 | 8.37 | 24.1 | -10.8 |
| Cc1cnn(CCNCc2ccc(OCC(N)=O)cc2)c1 | -7.27 | 5.33 | -3.69 | 3.41 | 3.8 | 5.21 | 4.36 | -9.67 | 3.83 | 8.64 | -7.44 |
| O=C(c1ccccn1)N1CCCC(c2nccn2Cc2ccncc2)C1 (stereo not given) | -1.27 | 2.74 | -0.242 | 0.902 | 2.94 | 0.909 | 19.7 | 3.55 | 10.8 | 10 | -14 |
| CC(C)NC(=O)Cn1cc(-c2ccccc2)cn1 | -1.92 | 6.33 | 6.33 | -0.321 | 2.15 | 3.23 | 13.7 | -2.22 | 4.17 | 10.1 | 1.99 |
| CC(C)CN1CCC(c2nc3c([nH]2)CC(C)(C)CNC3=O)C1 (stereo not given) | 3.37 | 8.11 | -3.98 | 5.96 | 3.67 | 16.2 | 10.5 | 19.8 | 5.82 | 19.5 | -2.21 |
| CN(Cc1cccc(Cl)c1)S(=O)(=O)N1CCOCC1 | -3.38 | 10.5 | 6.62 | -2.67 | 4.58 | -5.92 | 23.9 | -6.09 | 1.06 | 15.6 | -2.59 |
| CSc1nccn1-c1cccc(C(=O)NCC2CC2)c1 | -4.93 | 7.89 | 0.0421 | 2.24 | 6.82 | -1.44 | 3.13 | 2.37 | 5.42 | 13.6 | 2.32 |
| c1cnn(CC2CCCN2c2ncnc3sccc23)c1 (stereo not given) | -5.43 | -2.7 | 2.65 | 6.51 | -2.14 | 3.14 | -1.44 | 66.4 | 2.97 | -25.6 | 11.4 |
| Cc1nc(CCN(C)C(=O)C2COc3ccccc3C2)no1 (stereo not given) | -7.54 | 13 | -6.34 | 19.8 | 8.55 | 5.52 | 16.1 | -0.00401 | 5.38 | 13.6 | -7.23 |
